# Results taken from PMC12350791.
# Biological target: ACTR2 (UniProt P61160)
# Assay: cross-linking mass spectrometry
# Settings: DSBSO, in cells or nuclear extract, not told apart
# Sequence of DDX39A, O00148 (O00148 whole entry): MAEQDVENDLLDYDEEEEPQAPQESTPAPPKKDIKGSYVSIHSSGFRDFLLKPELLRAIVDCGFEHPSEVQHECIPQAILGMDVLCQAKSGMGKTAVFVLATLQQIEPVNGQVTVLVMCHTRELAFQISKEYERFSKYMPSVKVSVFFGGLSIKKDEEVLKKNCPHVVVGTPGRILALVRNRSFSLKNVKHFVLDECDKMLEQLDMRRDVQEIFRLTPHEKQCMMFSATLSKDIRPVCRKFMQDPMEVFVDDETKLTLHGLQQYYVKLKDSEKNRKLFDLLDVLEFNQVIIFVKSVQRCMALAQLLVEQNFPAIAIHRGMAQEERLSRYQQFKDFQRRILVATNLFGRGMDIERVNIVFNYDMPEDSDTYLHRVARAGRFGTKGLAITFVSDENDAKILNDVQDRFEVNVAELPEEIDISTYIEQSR
# Sequence of ERH, P84090 (P84090 whole entry): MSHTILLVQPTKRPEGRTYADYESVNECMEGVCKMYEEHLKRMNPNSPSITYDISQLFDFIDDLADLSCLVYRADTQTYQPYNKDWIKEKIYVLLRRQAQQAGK
# Sequence of DDX39B, Q13838 (Q13838 whole entry): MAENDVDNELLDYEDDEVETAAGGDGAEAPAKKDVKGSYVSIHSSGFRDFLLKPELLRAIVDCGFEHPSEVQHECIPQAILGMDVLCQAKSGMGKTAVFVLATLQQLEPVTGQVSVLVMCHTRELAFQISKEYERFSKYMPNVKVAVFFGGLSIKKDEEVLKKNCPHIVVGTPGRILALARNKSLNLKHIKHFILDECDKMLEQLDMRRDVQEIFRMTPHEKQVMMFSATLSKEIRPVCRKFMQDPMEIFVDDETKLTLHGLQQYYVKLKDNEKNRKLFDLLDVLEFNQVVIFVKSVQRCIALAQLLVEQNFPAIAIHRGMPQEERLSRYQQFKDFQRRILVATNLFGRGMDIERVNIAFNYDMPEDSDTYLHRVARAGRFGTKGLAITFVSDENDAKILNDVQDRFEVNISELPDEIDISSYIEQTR
row,Substance,cross-linked residues
1,"ARPC4, P59998",K44 - K322
2,"ACTR3, P61158",K348 - K46
3,"ARPC1B, O15143",K49 - K219
4,"ARPC3, O15145",K61 - K46

# Biological target: CHTOP (UniProt Q9Y3Y2)
# Assay: cross-linking mass spectrometry
# Settings: DSBSO, in cells or nuclear extract, not told apart
# Sequence of CHTOP (Q9Y3Y2 whole entry): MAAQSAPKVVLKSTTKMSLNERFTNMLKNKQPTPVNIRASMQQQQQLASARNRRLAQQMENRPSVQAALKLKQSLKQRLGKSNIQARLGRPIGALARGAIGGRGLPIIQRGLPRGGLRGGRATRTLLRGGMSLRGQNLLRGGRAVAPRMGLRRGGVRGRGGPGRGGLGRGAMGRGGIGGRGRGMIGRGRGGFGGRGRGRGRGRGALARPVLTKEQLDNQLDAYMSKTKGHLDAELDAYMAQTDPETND
row,Substance,cross-linked residues
1,"ERH, P84090",K90 - K30
2,"DDX39A, O00148",K187 - K226
3,"DDX39B, Q13838",K188 - K226
